# Pf growth 48h: Primary qHTS for delayed death inhibitors of the malarial parasite plastid, 48 hour incubation. 310,000 tested, 5.9% active. P. falciparum luciferase growth in erythrocytes, 48 h. Potency, µM (doses to about 28.7 µM), inactives show top-dose activity change, negative = inhibition, actives largely listed as inhibitors; also: potency is read from the fitted curve at half-maximal effect; % is scaled to controls: 0 for no effect and ±100 for the full control effect
#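 Firefly luciferase activity from engineered P. falciparum reports growth; inhibitors lower the luminescent signal. Cultures contained 2% hematocrit erythrocytes at 0.1% final parasitemia.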
# CHX counter: Cycloheximide Counterscreen for Small Molecule Inhibitors of Shiga Toxin | cell reporter, cycloheximide protein synthesis inhibition counterscreen | max response, % | 300,000 tested, 12% active; in the data active = max response mostly above about 13%, no sharp cut-off; inactive = mostly below about 14%; also: read at 38.3 µM for the half of the compounds with a filed dose; 0% is about no effect
# Pf growth 96h: Primary qHTS for delayed death inhibitors of the malarial parasite plastid, 96 hour incubation | P. falciparum luciferase reporter growth, 96 h | Potency, µM (highest dose often 28.7 µM), inactives show at the top dose activity change, negative = inhibition, usual class: inhibitors | 320,000 tested, 6.9% active; also: potency is read from the fitted curve at half-maximal effect; % is scaled to controls: 0 for no effect and ±100 for the full control effect
#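 Cell-based qHTS: luciferase-tagged P. falciparum in erythrocytes (2% hematocrit, 0.05% parasitemia final) incubated with compounds for 96 hours, 37 C, 5% CO2; luciferase detection reagent then added and luminescence measured.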
# HCV inhibitor: qHTS Assay for Inhibitors of Hepatitis C Virus (HCV) | Huh7.5.1 HCVcc-Cre infection, luciferase reporter, 44 h | Potency, µM (top dose mostly 41.8 µM), without a hit: at the top dose activity change, negative = inhibition, usual class: inhibitors | 340,000 tested, 3.4% active | AID 651820, 2012; also: potency is read from the fitted curve at half-maximal effect; % is scaled to controls: 0 for no effect and ±100 for the full control effect
#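 Compounds are dispensed onto cells plated 4 h earlier at 1,000 per well, with HCVcc-Cre virus (about 0.5 moi) added next. Following 44 h of culture, luminescent signal is measured for 15 sec after 15 min with substrate at room temperature.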
# Shiga inhibitor: A qHTS for Small Molecule Inhibitors of Shiga Toxin; Vero cells, Shiga toxin protein synthesis inhibition reporter; inhibition, % at 38.7 µM; 290,000 tested, 9.2% active; in the data active = inhibition mostly above about 28%, no sharp cut-off; inactive = mostly below about 43%; also: 0% is about no effect
# HCMV antiviral: qHTS Assay for inhibitors of the human cytomegalovirus (HCMV); activity change, negative = inhibition, % at 57.5 µM; HFF cells, HCMV-luciferase reporter, 72 h; stronger effect = lower value; 410,000 tested, 4.5% active; AID 1259415, 2018; in the data active = activity change below about -60%; inconclusive = no clear call, values can overlap the other calls; inactive = above about -39%; also: % is scaled to controls: 0 for no effect and ±100 for the full control effect
#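 Two-dose cell screen: HFF monolayers treated with compounds and infected with luciferase-expressing HCMV at 1 PFU/cell, 72 h at 37C, then lysed for luciferase measurement.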
# * hit, by the source's call; ? = inconclusive; · = no result shown; [ ] = remark or other dose. Rows were chosen to be rich in hits. Some 21% of all compounds tested hit in one or more screens of this group. Unless noted, calls follow the shape of the dose curve; as a rule, active = well fitted inhibition curve with a large enough effect; inconclusive = small, poorly fitted or top-dose-only effect, or another doubt; inactive = no such curve, though single readings can be large or run the other way.
SMILES,Pf growth 48h,CHX counter,Pf growth 96h,HCV inhibitor,Shiga inhibitor,HCMV antiviral
N#CC1=C(N)Oc2c(ccc3ccccc23)C1c1cccs1 (centres undefined),·,23*,8.3µM*,?,48*,·
CCOC(=O)[C@H]1[C@H]2COc3cc(OC)ccc3[C@@H]2N2C(=O)c3c(C)cc(C)cc3NC(=O)[C@@]12C,·,·,·,?,·,19
O=C(Nc1c(C(=O)N2CCC(N3CCCCC3)CC2)oc2ccccc12)c1ccc(F)cc1,?,-2,?,13µM*,-7,-31
Clc1ccc2c(c1)C(c1cccs1)=NNC(c1cccnc1)=N2,-7%,-4,1.7µM*,-5%,12,?
O=[N+]([O-])c1ccc(NCCOc2ccccc2Cl)nc1,6%,29*,?,?,44*,50
C#CCN1C(=O)[C@@H](C)[C@@](C#N)(C(=O)OC)[C@H]1c1ccc(OC)cc1,·,·,·,·,·,1
CCCSCCCNC(=O)CN1C(=O)COc2ccc(S(=O)(=O)N3CCCCCC3)cc21,·,·,·,·,·,-6
CN1CCN(S(=O)(=O)c2ccc(NC(=O)c3ccc([N+](=O)[O-])cc3)cc2)CC1,·,·,·,7%,·,-62*
Cc1ccn(CC(=O)N2CCCC(N3CCN(c4ccccc4F)CC3)C2)n1 (centres undefined),11%,0,13µM*,22%,-2,2
COc1ccccc1S(=O)(=O)N1CCN(S(=O)(=O)c2ccccc2C#N)CC1,-21%,-2,-18%,-8%,-5,-6
NCCNS(=O)(=O)c1cccc2c(Cl)cccc12,·,-8,·,·,-9,·
O=C(CCCOc1ccc(Cl)cc1Cl)NCc1ccccn1,20%,6,25%,?,41,-9
CN(C)c1ccc(Nc2nc3ccccc3n3nnnc23)cc1,·,·,·,·,·,-62*
CSc1nsc(SCC(=O)Nc2ccc(O)c(C(=O)O)c2)n1,-4%,-3,?,17%,29,8
CCC(C)N(C(=O)CSc1nc(C)nc2ccccc12)C1CCS(=O)(=O)C1 (centres undefined),?,·,15µM*,16%,·,-4
Cc1ccc(NC(=O)c2c(C)cc(C)nc2SCC(=O)Nc2ccc(Br)cc2)cc1,·,·,·,·,·,-16
CC1CCCN(c2ccc(C(=O)N3CCC4(CC3)OCCO4)cc2[N+](=O)[O-])C1 (centres undefined),3%,-1,?,27%,-16,-25
CC1CCN(CC2CCN(C(=O)NCc3ccccc3)CC2)CC1,·,·,·,·,·,-1
CCOC(=O)N/N=C(C)/C=C/c1ccccc1,0%,28*,?,?,16,-31
Cc1cc(C)c2c(N)c(C(=O)N3CCN(c4ncccn4)CC3)sc2n1,-18%,31*,-6%,5%,53,80
Cc1ccc(CSc2ncnc3ccccc23)cc1,-5%,21*,31%,-16%,34,-31
COc1ccc(C(=O)Nc2ccc3nc(N4CCOCC4)sc3c2)cc1OC,-8%,·,?,?,·,88
CC1C(=O)CCN(C(C)(C)C)C1C (centres undefined),?,-3,8.3µM*,9%,-1,11
CC(OC(=O)CCC(=O)c1cccs1)C(=O)NC1CCCCC1C (centres undefined),-9%,·,-21%,8%,·,0
O=[N+]([O-])c1ccccc1S(=O)(=O)Nc1cccc(S(=O)(=O)N2CCCC2)c1,·,·,·,22%,·,-13
SMILES,Pf growth 48h,CHX counter,Pf growth 96h,HCV inhibitor,Shiga inhibitor,HCMV antiviral
Cc1cccc(NC2=C/C(=N/S(=O)(=O)c3cccs3)c3ccccc3C2=O)c1,0.52µM*,14*,-9%,2.8µM*,26,62
COc1ccc(NCc2cc3ccc(OC)cc3n(CC(=O)Nc3ccc(C)c(C)c3)c2=O)cc1,·,·,·,·,·,3
CCS(=O)(=O)c1ncc(Cl)c(C(=O)Nc2ccccc2)n1,·,·,·,·,·,-103*
COc1ccc2c(CNCC(C)c3ccccc3)c(C(=O)O)n(Cc3ccc(F)cc3Cl)c2c1 (centres undefined),·,·,·,·,·,35
COc1cc2c(cc1OC)C(C(=O)N(C)Cc1ccccc1)C(c1cccnc1)N(C)C2=O (centres undefined),8%,-3,3.7µM*,4%,17,-1
COCCCNC(=O)Cn1nc(-c2ccc(C)cc2)ccc1=O,44%,-3,?,-24%,-10,7
CSc1nn(Cc2ccc(F)cc2)c(N(C(C)=O)C(C)=O)c1S(=O)(=O)c1ccccc1,·,·,·,·,·,10
O=C(CSc1nc2[nH]ncc2c(=O)n1-c1ccccc1Cl)N1CCCC1,20%,13,1%,5%,36,-2
COc1ccc(C(=O)Nc2ccc3c(c2)nc2n3CCSC2)cc1,?,45*,56%,?,86*,31
CCOC(=O)c1sc(N=NC2=C(O)CCCC2=O)c(C(=O)OCC)c1C,0%,18*,57%,-14%,16,-39
NC(=O)c1ccc2nc(NC(=O)c3ccc(N)cc3)sc2c1,81%,20*,12µM*,-25%,33*,54
CC(=O)Oc1cc2c(C(=O)NCc3ccncc3)c(C)oc2c2ccccc12,-14%,8.6*,?,11µM*,13,6
NC(Cc1ccc(F)cc1)c1csc(Nc2ccccn2)n1 (centres undefined),·,·,·,·,·,14
O=C(/C=C/c1cccc(C(F)(F)F)c1)NNC(=O)c1ccncc1,-3%,·,3%,?,·,-76*
CCc1ccccc1NC(=O)N1CCN(c2cc(-c3noc(C)n3)ccc2C)CC1,·,·,·,·,·,4
c1ccn2c(SCc3ccc4c(c3)OCCO4)nnc2c1,90%,51*,-40%,-2%,98*,2
CCNC(=O)NC1(C(=O)Nc2ccc3c(c2)CCC3)CCCCC1,1%,-2,2.9µM*,7%,-9,60
Cc1ccc(C(=O)CNc2ccc(C)cc2C)cc1,63%,13*,?,?,·,3
COCCN(CC(=O)Nc1cccc(C)c1C)C(=O)C1CCN(S(=O)(=O)c2ccccc2)CC1,·,·,·,1%,·,-23
CCN(CC)S(=O)(=O)c1cccc(-c2nnc(SCc3nc4ccccc4s3)o2)c1,·,23*,?,7.1µM*,82,-7
N#Cc1ccc(S(=O)(=O)NC2CCCCNC2=O)cc1 (centres undefined),·,-3,-4%,0%,-3,-21
O=C(COC(=O)Cc1ccc(-c2ccccc2)cc1)NCc1ccc(F)cc1,16%,15*,-16%,0%,11,9
CNc1oc(-c2cccs2)nc1S(=O)(=O)c1ccccc1,-7%,-2,-5%,-6%,-15,-9

# Screening results from PubChem BioAssay.
